Assay results as given in PubChem BioAssay (Tox21).
Inconclusive results are not listed. Where a call stands in place of a potency, no number is given. Calls of active or inactive are those of the source. Calls come from the whole dose curve.

Test: qHTS assay to identify small molecule agonists of the AP-1 signaling pathway - cell viability counter screen (AID 1159525); note: nearly all actives have a fitted effect of over 55% in size
Settings: ME-180 (cervical carcinoma) AP-1-bla cells viability, ATP luminescence, 5 h; series mostly up to 76.8 µM
Source text: National Center for Advancing Translational Sciences [NCATS]
NIH Chemical Genomics Center [NCGC]
U.S. Environmental Protection Agency [EPA]
National Institutes of Environmental Health Sciences [NIEHS]
National Toxicology Program [NTP]
U.S. Food and Drug Administration [FDA]
Activator protein-1 (AP-1), a transcription factor, plays an important role in tumor genesis by regulating genes involved in cell proliferation, differentiation, apoptosis, and angiogenesis. AP-1 activity is induced by a complex network of signaling pathways that involves extracellular signals, such as growth factors. The AP-1 protein complex formed from c-Fos and c-Jun binding to the AP-1 response element results in transcriptional activation of genes containing such elements within their promoter.
Low molecular weight molecules have been discovered and developed to modulate various components of these signaling pathways, for example, MAP kinase inhibitors. However, many points of pathway modulation remain untested due to the lack of chemical probes making this signaling locus of general interest.
Using a beta-lactamase reporter-gene under control of the AP-1 response element, a cell-based assay [CellSensor(TM) AP-1-bla ME-180 developed by Invitrogen Corp.] was used to measure EGF-induced signaling. The Tox21 10K library compounds were measured for their ability to positively modulate the action of EC50 EGF on reporter gene activity. Compounds were screened in a 15-pt titration series in 1536-well format. The cytotoxicity of the Tox21 compound library against this cell line was tested in parallel by measuring the intra cellular ATP content in the same wells.
Tox21 Assay Protocol Summary:
2500 cells/5uL in Opti-MEM medium containing 0.5% dialyzed FBS, 0.1 mM NEAA, 1 mM sodium pyruvate and 10 mM HEPES was dispensed into 1536-well black wall/clear bottom plates using a Multidrop dispenser and cells were cultured at 37 degrees Celsius overnight. Next day 23 nL of compounds dissolved in DMSO, positive controls or DMSO were delivered to each well using a pin tool. The plates were incubated at 37 degrees Celsius for 5 hours. 1 uL of LiveBLAzerTM B/G FRET substrate (Solution A+B+C+D) was added to each well using a Flying Reagent Dispenser. After incubated at room temperature for 2.5 hours the plates were measured on an EnVision plate reader at Excitation 405nm, Emission1=460nm and Emission 2=530nm. The %Activity was determined from the ratio of 460nm/530nm.
After the plates were read for Beta-Lactamase assay on Envision; 3 ul Cell Titer Glo (Promega) was added to measure the cytotoxicity and the plates were then incubated at RT in dark for 30 min. The luminescence was read on ViewLux (Perkin Elmer, Shelton, CT) using 6 sec exposure. ViewLux data was expressed as relative luminescence units.
For primary data analysis, raw plate reads for each titration point were first normalized relative to […] EGF control (100%) and DMSO only wells (basal, 0%).
For primary data analysis for viability assay, raw plate reads for each titration point were first normalized Tetra n-octyl ammonium bromide control (-100%) and DMSO (control, 100%).

Row | Compound | Potency | viability change, negative = cytotoxic
1 | Nc1ccc([N+](=O)[O-])c(C(F)(F)F)c1 | inactive | 
2 | NCCCN1CCOCC1 | inactive | 
3 | CCCCCC[C@@H](O)C/C=C\CCCCCCCC(=O)OC | inactive | 
4 | COc1cc(C(=O)OCCCN2CCCN(CCCOC(=O)c3cc(OC)c(OC)c(OC)c3)CC2)cc(OC)c1OC | inactive | 
5 | Brc1c2ccccc2c(Br)c2ccccc12 |  | 0.0847% [at 6.97 µM] (inactive)
6 | C=C(C)C(=O)OCCOCC | inactive | 
7 | O=C1OC(CN2CCOCC2)CN1/N=C/c1ccc([N+](=O)[O-])o1 (stereo not given) | inactive | 
8 | CC(C)(O)c1ccc(CNC(=O)c2cccnc2Oc2ccc(F)cc2)cc1 | inactive | 
9 | NCc1ccccc1Sc1ccccc1CO | inactive | 
10 | C[C@@H](c1ncncc1F)C(O)(Cn1cncn1)c1ccc(F)cc1F (stereo not given in full) | inactive | 
11 | CCOCC(O)COc1ccc(NC(=O)CC[S+](C)C)cc1 (stereo not given) | inactive | 
12 | C=C(C)C(=O)OCCO | inactive | 
13 | CCOC(=O)NCCOc1ccc(Oc2ccccc2)cc1 | inactive | 
14 | COc1ccc(C(=O)c2ccc(OC)cc2O)c(O)c1 | inactive | 
15 | O=C1C(O)=C(O)C(=O)C(O)=C1O | inactive | 
16 | CCc1c(C(=O)NN2CCCCC2)nn(-c2ccc(Cl)cc2Cl)c1-c1ccc(Br)cc1 | inactive | 
17 | C#Cc1cccc(Nc2ncnc3cc(OCCOC)c(OCCOC)cc23)c1 | inactive | 
18 | NC(=O)C(c1ccccc1)(c1ccccc1)[C@@H]1CCN(CCc2ccc3c(c2)CCO3)C1 | inactive | 
19 | NCC(=O)O |  | -1.65% [at 15.8 µM] (inactive)
20 | CCCCNc1ccc(C(=O)OCCOCCOCCOCCOCCOCCOCCOCCOCCOC)cc1 | inactive | 

Row | Compound | Potency | viability change, negative = cytotoxic
21 | S=C([S-])NCCNC(=S)[S-].[Mn+2] | inactive | 
22 | CCC(CC)Nc1ccc(C)c(C)c1 | inactive | 
23 | CCCNCC(O)COc1ccccc1C(=O)CCc1ccccc1 (stereo not given) | inactive | 
24 | COc1ccnc(CS(=O)c2nc3ccc(OC(F)F)cc3[nH]2)c1OC (stereo not given) | inactive | 
25 | Cc1nn(C)c(Oc2ccccc2)c1/C=N/OCc1ccc(C(=O)OC(C)(C)C)cc1 | inactive | 
26 | COC(C)OC | inactive | 
27 | CN(C)CCN(Cc1ccccc1)c1ccccn1 | inactive | 
28 | CC(C)C[C@H]1C(=O)N2CCC[C@H]2[C@]2(O)O[C@](NC(=O)[C@@H]3C=C4c5cccc6[nH]c(Br)c(c56)C[C@H]4N(C)C3)(C(C)C)C(=O)N12 | inactive | 
29 | CCCn1cnc2c1c(=O)n(CCCCC(C)=O)c(=O)n2C | inactive | 
30 | COc1cc(Cl)c(OC)cc1N | inactive | 
31 | CC(C)(C)Cl | inactive | 
32 | CCCCO | inactive | 
33 | Nc1cccc(S(=O)(=O)c2cccc(N)c2)c1 | inactive | 
34 | CCCCOC(=O)CCCCCCCC(=O)OCCCC | inactive | 
35 | O=C(Nc1ccc(S(=O)(=O)N2CCOCC2)cc1)c1cc(Cl)ccc1NS(=O)(=O)c1ccc(Cl)s1 | inactive | 
36 | CCCCCCCCCCCc1ccccc1 | inactive | 
37 | c1ccc(C(O[C@H]2CCCN(CCc3ccc4c(c3)OCO4)C2)c2ccccc2)cc1 | inactive | 
38 | c1ccc(-c2ccccn2)nc1 | inactive | 
39 | C[N+]1(CC2COC(c3ccccc3)(C3CCCCC3)O2)CCCCC1 (stereo not given) | inactive | 
40 | NS(=O)(=O)c1ccc(N2CCCCS2(=O)=O)cc1 | inactive | 
